Data from PubChem BioAssay AID2751 (The Scripps Research Institute Molecular Screening Center, 2010).
The whole screen tested about 320,000 compounds, of which about 2,200 (0.69%) were called active. What follows is part of a selection rich in actives, with near analogues and random picks from the rest. Values without a mark were called inactive. No stated cut-off is given here; in the data, active means inhibition above about 43%; inactive means the rest.

target: Prolyl endopeptidase-like (Homo sapiens) (UniProt Q4J6C6); experiment: PREPL enzyme inhibitors, primary screen, biochemical, fluorescence polarization (AID 2751); details: recombinant PREPL, fluorescence polarization activity-based probe; at 5.96 µM; active compounds read high;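 further: 0% = enzyme with DMSO and 100% = wells lacking enzyme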
Sequence (Q4J6C6 whole entry, looked up): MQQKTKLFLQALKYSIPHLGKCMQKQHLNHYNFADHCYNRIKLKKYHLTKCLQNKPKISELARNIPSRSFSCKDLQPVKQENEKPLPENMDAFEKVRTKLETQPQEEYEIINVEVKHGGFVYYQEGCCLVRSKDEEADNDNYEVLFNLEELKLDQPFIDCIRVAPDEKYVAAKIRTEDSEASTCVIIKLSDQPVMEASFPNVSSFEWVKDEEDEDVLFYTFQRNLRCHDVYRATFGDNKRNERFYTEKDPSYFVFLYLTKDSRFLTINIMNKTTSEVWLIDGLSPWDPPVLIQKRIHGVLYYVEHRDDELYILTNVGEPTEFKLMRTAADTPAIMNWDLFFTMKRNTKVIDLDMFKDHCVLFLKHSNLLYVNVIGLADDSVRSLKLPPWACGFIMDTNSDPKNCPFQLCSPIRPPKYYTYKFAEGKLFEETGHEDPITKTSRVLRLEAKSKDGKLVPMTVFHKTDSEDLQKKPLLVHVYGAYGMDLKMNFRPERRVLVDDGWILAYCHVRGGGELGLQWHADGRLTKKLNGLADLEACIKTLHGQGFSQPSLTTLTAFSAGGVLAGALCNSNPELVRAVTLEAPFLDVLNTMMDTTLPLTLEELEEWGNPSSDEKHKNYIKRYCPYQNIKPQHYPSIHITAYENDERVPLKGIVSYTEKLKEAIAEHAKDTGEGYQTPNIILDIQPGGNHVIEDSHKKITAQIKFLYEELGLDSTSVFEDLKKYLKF

| Structure (SMILES) | inhibition |
| --- | --- |
| CCC(=O)Nc1ccc(C(=O)N2CCN(C(=O)c3ccco3)CC2)cc1 | -4% |
| Cc1n[nH]c(C)c1S(=O)(=O)N1CCCC(C(=O)Nc2ccc(Br)cc2)C1 (stereo not drawn) | -17.7% |
| O=C(OCC(=O)N1CCN(c2ccccc2)CC1)c1ccc([N+](=O)[O-])s1 | 54.8% (active) |
| O=C(N/N=C/c1cccnc1)c1cc2ccccc2cc1O | 63.4% (active) |
| COc1ccc(CNc2ncnc3ccccc23)cc1 | -16.5% |
| CCC(=O)N1c2ccc(S(=O)(=O)NCc3ccco3)cc2CC1C (stereo not drawn) | -3.18% |
| COC(=O)C1CCN(C(=O)c2cc(=O)[nH]c3ccccc23)CC1 | -5.95% |
| Cc1ccsc1/C=C1\SC(N2CCOCC2)=NC1=O | 5.64% |
| O=C(c1cc2cc(F)ccc2[nH]1)N1CCN(c2ccc(F)cc2)CC1 | 18.5% |
| NC[C@H](Cc1ccccc1)NCCc1cc(C(F)(F)F)cc(C(F)(F)F)c1 | -11.6% |
| C[C@H](NC(=O)c1ccccc1Cl)C(=O)OCC(=O)N1CCN(c2ccccc2)CC1 | 13.3% |
| COc1ccc2cc(C(=O)C3CCCN(C(=O)c4sc(C)nc4C)C3)ccc2c1 (stereo not drawn) | 47.9% (active) |
| N#C/C(=C/c1ccc(N2CCOCC2)o1)C(=O)N1CCOCC1 | 7.19% |
| Cc1ccc(CN(CC(=O)NCC2CCCO2)S(=O)(=O)c2ccc(C)cc2)cc1 (stereo not drawn) | -1.14% |
| Cn1cnc(S(=O)(=O)Nc2ccc3c(c2)OCCO3)c1 | -9.35% |
| O=C(COC(=O)c1ccc(Cl)nc1)NCc1ccc2c(c1)OCO2 | 8.45% |
| O=C(OCc1nc2ccccc2[nH]1)C1CCCCC1 | 10.5% |
| CCn1c(=S)sc2c(=O)n(CC(=O)Nc3ccc(OC)cc3)c(C)nc21 | 7.88% |
| C=C1C2C[C@H](O)C(C)(C)[C@@]2(O)[C@H](O)C[C@]23C[C@@](C)(O)[C@H](CC[C@H]12)[C@H]3O (stereo partly drawn) | -4.1% |
| Nc1ccc(C(=O)Nc2ccccc2N)cc1 | -1.77% |
| CN(C)c1ccc(C(CNC(=O)c2ccc(F)cc2)c2c[nH]c3ccccc23)cc1 (stereo not drawn) | 55.9% (active) |
| CCC(CO)Oc1cc(NC(=O)c2ccc(Cl)cc2)c2ncn(C(C)C)c2c1 (stereo not drawn) | 13% |

| Structure (SMILES) | inhibition |
| --- | --- |
| Nc1c(C(=O)c2cccs2)sc2nsc(SCCN3CCCCC3)c12 | 48.1% (active) |
| C#CCOCCOCCOCCNc1nc(N2CCN(C(=O)CCCCCCCCCCNC(=O)[C@H](CCCCN)n3cc(C)nn3)CC2)nc(N2CCN(C(=O)CCCCCCCCCCNC(=O)[C@H](CO)n3cc(CCCSC)nn3)CC2)n1 | 35.2% |
| COc1ccccc1OCC(=O)Nc1c2c(nn1-c1ccc(F)cc1)CS(=O)(=O)C2 | -4.94% |
| Cc1cc(=O)n(C)c(=O)n1CCCNc1ccccc1 | 2.85% |
| CCCc1cc(=S)n2c([nH]c3ccccc32)c1C#N | 16% |
| COc1ccc(Cl)cc1NC(=O)CN1CCN(C(=O)N2CCOCC2)CC1 | -6.54% |
| CN(C)c1nccc(NCc2ccccc2)c1C#N | 3.08% |
| O=C(NNc1c2ccccc2nc2ccccc12)c1cc2ccccc2cc1O | 68.7% (active) |
| CCC(=O)N1CCN(c2ccccc2NC(=O)COc2cccc(C)c2C)CC1 | 12.6% |
| CCN1CC(CN(C)Cc2nc(-c3ccc(Cl)cc3)no2)CC1=O (stereo not drawn) | 18.3% |
| COc1ccccc1CNC(=O)CSc1nc(=O)n(Cc2ccncc2)c2c1CCC2 | 2.55% |
| Cc1cc(OC(C)C(=O)NC2CC(C)(C)NC(C)(C)C2)c2c(C)cc(=O)oc2c1 (stereo not drawn) | 2.31% |
| O=S(=O)(c1ccccc1)N1CN(Cc2ccc(F)cc2)c2nc3ccccc3nc21 | -7.37% |
| COc1ccc(/C(O)=C2/C(=O)C(=O)N(CC3CCCO3)C2c2ccc(OC)c(OC)c2)cc1 (stereo not drawn) | 1.2% |
| CCC(CO)Oc1cc(NC(=O)c2cccc(F)c2)c2ncn(C(C)C)c2c1 (stereo not drawn) | 3.94% |
| O=C(Nc1ccc(Cl)cc1)N1CCc2[nH]c3ccccc3c2C1 | 14.6% |
| CCn1nc(C)cc1C(=O)N1CCCC(C(=O)c2cccc(OC)c2)C1 (stereo not drawn) | -1.89% |
| C=CCOc1ccc(/C=C/C(=O)OCC(=O)NC(C)c2ccc(F)cc2)cc1 (stereo not drawn) | 5.51% |
| CCCCN1C(N)=NC[C@@H]1Cc1ccccc1 | 17.4% |
| O=C(NCc1cccnc1)c1ccc(CS(=O)(=O)c2ccc(Br)cc2)o1 | -17% |
| C[N+](C)(CCCCCC[N+](C)(C)CCCN1C(=O)c2cccc3cccc(c23)C1=O)CCCN1C(=O)c2cccc3cccc(c23)C1=O | 47.7% (active) |
| COc1ccc2nc(N3CCCC(O)C3)c(C#N)cc2c1 (stereo not drawn) | 19.4% |

| Structure (SMILES) | inhibition |
| --- | --- |
| Cc1ccc(N2CCN(C3=NC(=O)/C(=C\c4cccs4)S3)CC2)cc1 | 53% (active) |
| O=C(NN=Cc1ccc(N2CCOCC2)cc1)c1cc2ccccc2cc1O | 19.7% |
| O=C(C1Cc2ccccc2CN1C(=O)c1ccco1)N1CCN(c2ccccc2)CC1 (stereo not drawn) | 12.9% |
| COc1ccc(/C=N/N=C/c2c[nH]c(=O)c(C#N)c2Nc2ccccc2)cc1 | 5.21% |
| CN=C1SC(CC(=O)Nc2ccc(C(=O)O)cc2)C(=O)N1C (stereo not drawn) | 1.69% |
| CC(C)n1cnc2c(NCc3ccccc3)cc(OCC3CCN(C)CC3)cc21 | 83.8% (active) |
| O=C(Nc1ccc2c(c1)OCCO2)C1CCCC1 | 0.16% |
| C=CCNC(=O)c1sc(SC)cc1-c1ccc(Cl)cc1 | 1.62% |
| CCc1cc(=O)oc2cc(C)cc(OCC(=O)N3CCC[C@@H]3C(=O)O)c12 | -4.62% |
| CCOC(=O)c1ccc(N/C(=N/S(=O)(=O)c2ccccc2)c2ccccc2)cc1 | -3.53% |
| Cc1ccc(S(=O)(=O)N2CCN=C2SCc2c(F)cccc2Cl)cc1 | 11.2% |
| CCc1ccc(S(=O)(=O)Nc2ccc(C)c(NS(C)(=O)=O)c2)cc1 | -2.02% |
| COP1(=O)C[C@@H](O)[C@@H](O)[C@@H](COCc2ccccc2)O1 (stereo partly drawn) | -5.04% |
| NS(=O)(=O)c1ccc(CNC(=O)c2ccc(Cl)cc2[N+](=O)[O-])cc1 | 13.1% |
| O=S(=O)(O)CCN1CCOCC1 | 25.7% |
| CCc1nc(NCCO)c(C#N)c2c1CCCC2 | 7.84% |
| CCOc1ccccc1C1CC(c2ccccc2)Nc2nc(N)nn21 (stereo not drawn) | 5.16% |
| CC(C)C[C@H](CO)Nc1nc(N(C)c2cccc(Cl)c2)c2ncn(C(C)C)c2n1 | 12.1% |
| CC(OC(=O)c1ccc(S(=O)(=O)N2CCOCC2)cc1)c1ccccc1 (stereo not drawn) | -0.7% |
| CCCC(C(=O)NCc1ccco1)N(C(=O)CNS(=O)(=O)c1ccccc1)C1CCCC1 (stereo not drawn) | -3.85% |
| O=C(OCC(=O)N1CCc2ccccc21)c1ccc([N+](=O)[O-])cc1 | 18% |
| O=C(c1cncc(Br)c1)N1CCN(c2ccc([N+](=O)[O-])cc2)CC1 | 17.6% |

| Structure (SMILES) | inhibition |
| --- | --- |
| Cc1ccc(C)c(OCC(=O)N2CCN(C(=O)c3ccco3)CC2)c1 | 1.04% |
| NC1=NC[C@@H](Cc2ccc(O)cc2)N1CC1CCCCC1 | 9.91% |
| O=C(CN(C(=O)c1csnn1)c1ccc(Br)cc1)NC1CCCC1 | 5.56% |
| Cc1cc(Nc2ccccc2)n(C(=O)c2ccc(N)cc2)n1 | 32.7% |
| COc1cc(NC(=O)COC(=O)CSc2ccc3ccccc3c2)c(C)cc1[N+](=O)[O-] | 26.5% |
| CC[C@@H](C)[C@@H]1CN([C@@H](C)CN2CCC[C@H]2CN2C(N)=NC[C@H]2C(C)C)C(=N)N1CCc1ccc(Cl)c(Cl)c1 | 63.3% (active) |
| O=C(OCC1O[C@@H](OC(=O)c2cc(O)c(O)c(O)c2)[C@@H](OC(=O)c2cc(O)c(O)c(O)c2)[C@@H](OC(=O)c2cc(O)c(O)c(O)c2)[C@@H]1OC(=O)c1cc(O)c(O)c(O)c1)c1cc(O)c(O)c(O)c1 (stereo partly drawn) | 87.5% (active) |
| Oc1ccccc1-c1cc(-c2ccc(Cl)cc2)n[nH]1 | -35.8% |
| O=C(O)CSCc1ccc(C(=O)O)o1 | 7.09% |
| O=C(Cn1cnc2ccccc2c1=O)NNC(=O)c1ccccc1F | 9.97% |
| C=Cn1cc[n+](CC(=O)c2ccc(OC)c(OC)c2)c1 | 19.9% |
| CCOc1ccc2nc(N3CCCN(C(=O)Nc4ccccc4C)CC3)c(C#N)cc2c1 | 43.6% (active) |
| O=C1c2ccccc2C(=O)c2c1cccc2N1CCN(C/C=C/c2ccccc2)CC1 | 87.2% (active) |
| OC(COc1ccc(F)cc1Cl)CN1CCc2ccccc2C1 (stereo not drawn) | 3.81% |
| CN(C(=O)CC1C(=O)NCCN1Cc1ccc2ccccc2c1)C1CCOCC1 (stereo not drawn) | 15.8% |
| CC(C)c1ccc(S(=O)(=O)N2CCN(C(C)C(=O)NC3CCCC3)CC2)cc1 (stereo not drawn) | 5.61% |
| O=C1CSc2ccc(C(=O)NCc3ccccn3)cc2N1 | 4.19% |
| CC(=O)Nc1ccc(S(=O)(=O)Nc2ccc(N3CCOCC3)c(F)c2)cc1 | 13.1% |
| O=C1c2ccccc2C(=O)c2c1cccc2N1CCN(CCO)CC1 | 10% |
| COc1ccc(NC(C)=O)cc1NC(=O)CN1CCN(C2c3ccccc3-c3ccccc32)CC1 | 43.8% (active) |
| Nc1ccc(Nc2ccccc2)cc1 | 94.7% (active) |
| CCC(CO)Oc1cc(NCc2ccccc2)c2ncn(C3CCCC3)c2c1 (stereo not drawn) | 43.8% (active) |
